# In PubChem BioAssay:
# Unmarked numbers belong to inactive results. For some assays here: Entries with a potency or affinity are not part of this list. Calls of active or inactive are those of the source. Unless noted, the rule behind the calls is not given here.
# Legend:
# [1] = antimalarial activity against Dd2 strain (AID 2302;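 active = growth inhibition above 50% at the single 2 µM test dose, taken to imply half-maximal potency below 2 µM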;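 note: 0% = DMSO untreated growth and 100% = chloroquine plus artemisinin killed control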); conditions: P. falciparum Dd2 in RBCs, LDH growth readout, 72 h; at 2 µM; stronger effect = higher value
# [2] = HepG2 cytotoxicity, primary screen, cytotoxicity control for P. falciparum antimalarial project, cell-based, ATP luminescence (AID 2303;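 active = inhibition above 50%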;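 note: 0% = DMSO wells and 100% = digitonin-killed cells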); conditions: HepG2 viability, 24-48 h, at 10 µM, stronger effect = higher value
# [3] = biological target: L-lactate dehydrogenase (Plasmodium falciparum (isolate CDC / Honduras)) (UniProt Q27743); assay: PfLDH activity inhibition – cell lysate, 3D7 strain, counter-screen for P. falciparum growth inhibition project (AID 2304);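 note: 0% = vehicle and 100% = reference inhibitor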; conditions: P. falciparum 3D7 crude extract, LDH APAD/NBT absorbance; at 2 µM; stronger effect = higher value
# Chain of L-lactate dehydrogenase (Plasmodium falciparum (isolate CDC / Honduras)) (Q27743 whole entry, looked up): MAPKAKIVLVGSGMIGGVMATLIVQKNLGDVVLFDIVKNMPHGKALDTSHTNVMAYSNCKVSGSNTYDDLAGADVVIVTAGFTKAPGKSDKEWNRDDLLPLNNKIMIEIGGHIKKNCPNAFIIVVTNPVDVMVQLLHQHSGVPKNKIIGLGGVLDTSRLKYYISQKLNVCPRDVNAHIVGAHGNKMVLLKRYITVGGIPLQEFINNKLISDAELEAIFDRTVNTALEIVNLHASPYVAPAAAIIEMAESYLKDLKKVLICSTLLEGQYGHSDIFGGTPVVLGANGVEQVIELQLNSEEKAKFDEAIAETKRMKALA
# [4] = inhibition of 3D7 malaria parasite growth – strain 3D7 (AID 2306);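 note: 0% = DMSO wells and 100% = chloroquine plus artemisinin control wells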; conditions: P. falciparum 3D7 erythrocytic growth, LDH absorbance, 72 h; at 2 µM; stronger effect = higher value
# [5] = biological target: Calcium-dependent protein kinase 1 (Plasmodium falciparum (isolate 3D7)) (UniProt P62344); assay: PfCDPK1 kinase inhibitors, biochemical, TCAMS library (AID 1159585; cut-off not given, nearly all actives have IC50 up to about 0.98 µM;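 note: inhibitors leave more ATP so luminescence rises with inhibition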); conditions: recombinant PfCDPK1, Kinase-Glo ATP depletion luminescence
# Chain of Calcium-dependent protein kinase 1 (Plasmodium falciparum (isolate 3D7)) (P62344 whole entry, looked up): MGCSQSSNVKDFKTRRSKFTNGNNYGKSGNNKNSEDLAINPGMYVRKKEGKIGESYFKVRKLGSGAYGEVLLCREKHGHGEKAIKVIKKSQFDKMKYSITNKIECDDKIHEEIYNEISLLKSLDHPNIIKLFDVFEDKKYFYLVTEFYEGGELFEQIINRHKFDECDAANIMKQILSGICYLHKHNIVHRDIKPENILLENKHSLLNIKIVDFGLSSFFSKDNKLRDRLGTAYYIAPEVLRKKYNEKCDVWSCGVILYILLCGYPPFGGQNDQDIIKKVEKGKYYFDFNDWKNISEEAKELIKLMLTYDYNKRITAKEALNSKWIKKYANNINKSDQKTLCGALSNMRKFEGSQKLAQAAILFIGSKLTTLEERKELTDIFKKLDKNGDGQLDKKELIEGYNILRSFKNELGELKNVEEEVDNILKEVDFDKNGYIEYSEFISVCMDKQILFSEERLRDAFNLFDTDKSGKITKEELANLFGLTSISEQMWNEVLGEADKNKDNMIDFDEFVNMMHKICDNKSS
# [6] = biological target: Plasmodium falciparum protein kinase 6 (PK6, PF3D7_1337100) (UniProt Q8IDW1); assay: PfPK6 kinase inhibitors, biochemical, TCAMS library (AID 1159586); conditions: recombinant PfPK6, Kinase-Glo ATP depletion luminescence
# Chain of Plasmodium falciparum protein kinase 6 (PK6, PF3D7_1337100) (Q8IDW1 1-305): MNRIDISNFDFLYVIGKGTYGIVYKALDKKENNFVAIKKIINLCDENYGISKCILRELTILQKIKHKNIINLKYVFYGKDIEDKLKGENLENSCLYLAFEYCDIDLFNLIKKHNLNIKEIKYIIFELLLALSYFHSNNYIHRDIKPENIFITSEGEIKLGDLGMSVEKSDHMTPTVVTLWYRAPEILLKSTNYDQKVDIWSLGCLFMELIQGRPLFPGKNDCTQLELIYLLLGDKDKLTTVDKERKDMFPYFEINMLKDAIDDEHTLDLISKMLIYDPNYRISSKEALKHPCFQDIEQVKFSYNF
# [7] = biological target: Protein kinase 7 (PK7), Plasmodium falciparum 3D7 (PF3D7_0213400) (UniProt Q7YTF7); assay: inhibition of Plasmodium PK7 catalytic activity – biochemical, TCAMS antimalarial set, Kinase-Glo luminescence (AID 1159587); conditions: recombinant PfPK7, Kinase-Glo ATP depletion luminescence
# Chain of Protein kinase 7 (PK7), Plasmodium falciparum 3D7 (PF3D7_0213400) (Q7YTF7 1-343): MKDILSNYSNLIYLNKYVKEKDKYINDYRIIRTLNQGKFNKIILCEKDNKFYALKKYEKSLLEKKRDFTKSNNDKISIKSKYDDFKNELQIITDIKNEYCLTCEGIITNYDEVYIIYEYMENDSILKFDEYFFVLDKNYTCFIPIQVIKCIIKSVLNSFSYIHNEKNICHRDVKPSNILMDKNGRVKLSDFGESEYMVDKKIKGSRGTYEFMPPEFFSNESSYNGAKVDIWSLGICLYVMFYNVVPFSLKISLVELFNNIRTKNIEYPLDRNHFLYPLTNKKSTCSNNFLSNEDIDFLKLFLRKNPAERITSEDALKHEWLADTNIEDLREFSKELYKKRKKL
# [8] = biological target: Calcium-dependent protein kinase 4 (Plasmodium falciparum (isolate 3D7)) (UniProt Q8IBS5); assay: PfCDPK4 kinase inhibitors, biochemical, TCAMS library (AID 1159588; cut-off not given, nearly all actives have IC50 up to about 0.91 µM); conditions: recombinant PfCDPK4, Kinase-Glo ATP depletion luminescence
# Chain of Calcium-dependent protein kinase 4 (Plasmodium falciparum (isolate 3D7)) (Q8IBS5 whole entry, looked up): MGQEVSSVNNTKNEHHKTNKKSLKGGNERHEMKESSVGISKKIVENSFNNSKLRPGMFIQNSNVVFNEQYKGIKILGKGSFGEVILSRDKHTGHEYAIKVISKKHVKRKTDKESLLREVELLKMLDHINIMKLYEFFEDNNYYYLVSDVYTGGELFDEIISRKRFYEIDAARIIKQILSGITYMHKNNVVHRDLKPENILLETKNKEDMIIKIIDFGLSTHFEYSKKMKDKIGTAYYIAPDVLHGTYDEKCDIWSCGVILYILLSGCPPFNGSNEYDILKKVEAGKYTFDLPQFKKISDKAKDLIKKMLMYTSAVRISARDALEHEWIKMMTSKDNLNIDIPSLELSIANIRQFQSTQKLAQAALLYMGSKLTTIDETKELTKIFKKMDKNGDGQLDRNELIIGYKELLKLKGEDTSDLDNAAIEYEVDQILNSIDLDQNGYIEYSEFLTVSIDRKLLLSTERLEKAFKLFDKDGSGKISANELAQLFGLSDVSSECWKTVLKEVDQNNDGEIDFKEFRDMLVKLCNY
Compound,growth inhibition [1],inhibition [2],inhibition [3],growth inhibition [4],outcome [5],outcome [6],outcome [7],outcome [8]
O=C(COc1ccc(Cl)c(Cl)c1)NCCCCCN1CCCN(C(=O)Nc2ccc(Cl)c(Cl)c2)CC1,7%,29%,3%,93% (active),inactive,inactive,inactive,inactive
CN(c1ccc(NC(=O)Nc2cc(C(C)(C)C)on2)cc1)c1ccnc(NCCOC(=O)Nc2cc(C(C)(C)C)on2)n1,54% (active),59% (active),4%,102% (active),inactive,inactive,inactive,inactive
Cc1cccc2[nH]c(-c3cccc(-c4cccc(NC(=O)Nc5ccsc5)c4)c3)nc12,41%,15%,-3%,102% (active),inactive,inactive,inactive,inactive
COc1ccc(CCNCCCCCCNCCc2ccc(OC)c(OC)c2Cl)c(Cl)c1OC,-2%,19%,1%,96% (active),inactive,inactive,inactive,inactive
Cc1cccc2[nH]c(-c3cccc(-c4cccc(NC(=O)c5ccncc5)c4)c3)nc12,78% (active),22%,-3%,100% (active),inactive,inactive,inactive,inactive
CN1CCC(N(Cc2ccc(-c3ccc(C(F)(F)F)cc3)nc2)C(=O)Cn2c(CCc3cccc(F)c3F)cc(=O)c3ccccc32)CC1,85% (active),60% (active),3%,91% (active),inactive,inactive,inactive,inactive
Cc1ccc(O)cc1Nc1ccnc2cc(-c3csc(CN4CCN(C)CC4)n3)ccc12,77% (active),6%,-4%,100% (active),inactive,inactive,inactive,inactive
Cc1csc(-c2nc(NCCc3c(C)noc3C)ncc2-c2ccsc2)n1,82% (active),6%,-4%,90% (active),inactive,inactive,inactive,inactive
COc1ccccc1NC(=O)Nc1cccc(-c2cccc(-c3nc4c(C)cccc4[nH]3)c2)c1,90% (active),11%,-1%,101% (active),inactive,inactive,inactive,inactive
Cc1nc2ccccc2c(=O)n1N=Cc1ccccc1[N+](=O)[O-],26%,-8%,3%,94% (active),inactive,inactive,inactive,inactive
N#Cc1cccc(C(=O)NC2CCN(c3ccnc(Nc4ccc(F)cc4)n3)C2)c1 (stereo not given),91% (active),4%,-8%,98% (active),inactive,inactive,inactive,inactive
Cc1cc(C(=O)Nc2ccc(C)c(-c3nc(N(C(=O)c4ccc(F)c(C)c4)C4CCNCC4)nc4c3ccc(=O)n4-c3c(F)cccc3F)c2)ccc1F,99% (active),4%,-3%,99% (active),inactive,inactive,inactive,inactive
O=C(N[C@H]1CCN(Cc2ccc(OCCN3CCCC3)c3ccccc23)C1)c1ccc(Cl)c(Cl)c1,51% (active),90% (active),-1%,100% (active),inactive,inactive,inactive,inactive
COc1ccc(CCN(C)CCCN2CCC(NC(=O)c3cccc4c(=O)c5ccccc5[nH]c34)CC2)cc1OC,72% (active),19%,2%,99% (active),inactive,inactive,inactive,inactive
CN(C)S(=O)(=O)c1ccc(N2CCN(CCC3(c4cccc(F)c4)CCN(C(=O)C(C)(C)C)CC3)CC2)c2nonc12,85% (active),8%,-1%,91% (active),inactive,inactive,inactive,inactive
CCN1CCC(N(Cc2ccc(-c3ccc(C(F)(F)F)cc3)cc2)C(=O)Cn2c(CCc3cccc(F)c3F)cc(=O)c3ccccc32)C1 (stereo not given),84% (active),43%,3%,93% (active),inactive,inactive,inactive,inactive
CCCCCc1cc(O)c2c(c1)OC(C)(C)C=C2C1=CCN(Cc2ccsc2)CC1,48%,20%,-1%,98% (active),inactive,inactive,inactive,inactive
CCNc1cc(C(=O)N[C@@H](Cc2ccccc2)[C@H](O)CNC2(CC)CCCCC2)cc(N2CCCCS2(=O)=O)c1,98% (active),3%,-3%,98% (active),inactive,inactive,inactive,inactive
O=C(NCc1ccc(Cl)cc1)c1ccc(CN2CCCN(Cc3cccc(O)c3)CC2)cc1,12%,25%,-5%,82% (active),inactive,inactive,inactive,inactive
CCC(=O)OC(CCN(CC)CC)(c1ccccc1)c1ccccc1,6%,30%,4%,98% (active),inactive,inactive,inactive,inactive

Compound,growth inhibition [1],inhibition [2],inhibition [3],growth inhibition [4],outcome [5],outcome [6],outcome [7],outcome [8]
Cn1cnc2c(Nc3ccncc3)nc(-c3ccc4ccccc4c3)nc21,66% (active),55% (active),7%,96% (active),inactive,inactive,inactive,inactive
O=C(Nc1ccc(-c2nc3ccccc3[nH]2)cc1)c1cncc(Br)c1,49%,35%,1%,95% (active),inactive,inactive,inactive,inactive
COc1ccc(Nc2nccc(N3CCC(NC(=O)Nc4ccc5c(c4)OCO5)C3)n2)cc1 (stereo not given),57% (active),27%,-2%,98% (active),inactive,inactive,inactive,inactive
O=C(/C=C/c1ccc(Cl)cc1)NCCCCCN1CCCN(C(=O)Nc2ccc(Cl)c(C(F)(F)F)c2)CC1,1%,54% (active),1%,95% (active),inactive,inactive,inactive,inactive
CN(CCN)Cc1ccc(-c2ccc(-c3nc4ccc(F)cc4[nH]3)s2)cc1,81% (active),31%,-1%,96% (active),inactive,inactive,inactive,inactive
Cc1cc(=O)c(C2CCC(c3ccc(Cl)cc3)CC2)c(C)[nH]1 (stereo not given),70% (active),-13%,0%,88% (active),inactive,inactive,inactive,inactive
O=C(/C=C/c1ccc(C(F)(F)F)cc1)NCCCCCN1CCN(C(=O)Nc2ccc(Cl)c(Cl)c2)CC1,-4%,37%,5%,95% (active),inactive,inactive,inactive,inactive
COc1ccc(NC(=O)c2ccc(Br)c(C)c2)cc1N1CCN(CCCCc2ccccc2)CC1,17%,29%,-1%,88% (active),inactive,inactive,inactive,inactive
N#Cc1ccc2[nH]cc(C(=O)CCCCCN(Cc3ccccc3)Cc3ccccc3)c2c1,97% (active),10%,2%,93% (active),inactive,inactive,inactive,inactive
CCCCCC(C)(C)NC[C@@H](O)[C@H](Cc1ccccc1)NC(=O)c1cc(NCC)cc(N2CCCC2=O)c1,97% (active),9%,-5%,99% (active),inactive,inactive,inactive,inactive
Ic1cc(Nc2ncnc3ccsc23)ccc1OCc1ccccc1,81% (active),22%,4%,101% (active),inactive,inactive,inactive,inactive
COc1cc2cc(Cc3cnc(N)nc3N)ccc2c(OC)c1OC,2%,1%,7%,97% (active),inactive,inactive,inactive,inactive
NC(=NCc1ccc(Cl)c(Cl)c1)NC(=NCCCCCCN=C(NC(N)=NCc1ccc(Cl)c(Cl)c1)N1CCCCC1)N1CCCCC1,99% (active),6%,-5%,100% (active),inactive,inactive,inactive,inactive
Cc1cccc(CN2CCCN(Cc3ccc(C(=O)Nc4ccc(C)c(F)c4)cc3)CC2)c1,3%,47%,-4%,85% (active),inactive,inactive,inactive,inactive
COc1cc(OC)c(NC(=O)C2c3ccccc3C(=O)N(CC(C)C)C2c2cccs2)cc1Cl (stereo not given),100% (active),9%,-1%,100% (active),inactive,inactive,inactive,inactive
COc1cccc(C(=O)Nc2nonc2-c2ccc(OC)c(OC)c2)c1,50% (active),7%,-8%,97% (active),inactive,inactive,inactive,inactive
O=[N+]([O-])c1ccc(NC(=NC2CCCc3ccccc32)Nc2ccccc2Br)c(O)c1 (stereo not given),89% (active),-4%,-3%,98% (active),inactive,inactive,inactive,inactive
Clc1ccc(-c2nc3ccc(-c4ccc5nc(-c6ccc(Cl)cc6)[nH]c5c4)cc3[nH]2)cc1,99% (active),59% (active),-5%,101% (active),inactive,inactive,inactive,inactive
Cc1cc(N[C@@H](Cc2ccccc2)C(=O)NCc2cccc(F)c2)nc(NCc2ccccc2C)n1,75% (active),6%,0%,100% (active),inactive,inactive,inactive,inactive
Cn1cc(Br)c(-c2cccc(Nc3ccnc4cc(-c5nccs5)ccc34)c2)n1,32%,37%,-1%,91% (active),inactive,inactive,inactive,inactive
